Hit rate of the full screen: of about 310,000 compounds, about 2,200 (0.71%) showed an effect of 50% or more. The effect is printed as a negative number. The list comes from a sample in which strong results are over-represented; it also holds similar structures and randomly drawn compounds.
These compounds were tested against human ether-à-go-go-related gene (hERG) potassium channel (human, UniProt Q12809) (assay: primary screen, population patch clamp on CHO cells stably expressing hERG; higher = less effect of the substance).
Sequence of human ether-à-go-go-related gene (hERG) potassium channel (Q12809 whole entry, looked up): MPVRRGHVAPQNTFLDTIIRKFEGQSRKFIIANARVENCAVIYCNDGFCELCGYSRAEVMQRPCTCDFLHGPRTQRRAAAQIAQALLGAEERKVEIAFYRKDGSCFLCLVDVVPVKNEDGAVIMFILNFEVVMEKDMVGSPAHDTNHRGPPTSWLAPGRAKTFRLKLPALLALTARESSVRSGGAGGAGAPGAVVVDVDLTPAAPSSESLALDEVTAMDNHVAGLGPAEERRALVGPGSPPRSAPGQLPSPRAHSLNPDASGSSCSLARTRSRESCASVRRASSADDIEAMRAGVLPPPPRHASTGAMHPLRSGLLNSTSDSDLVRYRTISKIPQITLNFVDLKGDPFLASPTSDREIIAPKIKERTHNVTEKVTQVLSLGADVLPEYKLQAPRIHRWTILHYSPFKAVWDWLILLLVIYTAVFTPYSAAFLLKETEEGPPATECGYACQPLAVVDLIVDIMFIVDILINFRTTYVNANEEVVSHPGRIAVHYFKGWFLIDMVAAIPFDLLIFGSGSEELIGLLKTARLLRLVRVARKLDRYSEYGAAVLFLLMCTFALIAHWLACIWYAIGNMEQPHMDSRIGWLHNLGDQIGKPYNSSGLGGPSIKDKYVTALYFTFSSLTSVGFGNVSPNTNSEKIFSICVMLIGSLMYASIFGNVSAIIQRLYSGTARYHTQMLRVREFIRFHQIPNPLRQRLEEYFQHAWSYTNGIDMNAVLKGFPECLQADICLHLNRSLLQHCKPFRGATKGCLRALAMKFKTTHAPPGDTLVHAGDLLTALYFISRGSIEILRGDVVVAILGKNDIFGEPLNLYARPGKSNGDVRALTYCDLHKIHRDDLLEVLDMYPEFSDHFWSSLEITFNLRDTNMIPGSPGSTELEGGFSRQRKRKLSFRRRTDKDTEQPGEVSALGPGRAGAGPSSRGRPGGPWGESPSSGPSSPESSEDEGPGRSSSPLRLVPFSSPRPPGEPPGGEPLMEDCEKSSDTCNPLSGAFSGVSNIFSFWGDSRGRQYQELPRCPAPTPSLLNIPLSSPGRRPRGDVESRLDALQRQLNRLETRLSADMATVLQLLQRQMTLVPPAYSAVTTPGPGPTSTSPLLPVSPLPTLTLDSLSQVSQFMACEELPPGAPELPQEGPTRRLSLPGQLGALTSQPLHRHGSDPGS
Experimental: Briefly, Chinese hamster ovary (CHO) cells stably expressing the hERG channel were dislodged from tissue culture flasks and dispensed into PPC plates. […] During the recording, background leak currents were estimated by a 100 ms step to -80 mV from an initial holding potential of -70 mV and subtracted from the subsequent current measurement. The campaign was conducted in two phases using slight differences in recording protocol. In the first phase, the initial voltage pulse used a 100 ms step to -30 mV from a holding potential of -70 mV, a 2 s conditioning step to +25 mV, and a 2 s test step to -30 mV. During the second phase of the screen, the potential during the conditioning step was raised to +45 mV. In both phases of the campaign, a secondary voltage pulse was applied using the same parameters as the second phase initial pulse. The initial and secondary pulses were applied in the absence of compound, and upon application of 1 μM and 10 μM test concentrations. Small molecule effects on hERG current density were quantified by […].

Structure (SMILES) | hERG current change (%, negative = inhibition) at 1uM
O=C(CSc1nc(-c2ccccc2)cc(=O)[nH]1)Nc1ccc(F)c(F)c1 | 12.9%
COc1ccc2[nH]c(=O)c(CN(Cc3cccnc3)S(=O)(=O)c3ccccc3F)cc2c1 | 7.89%
Cc1ccc(C(=O)Cn2c(N3CCOCC3)nc3c2c(=O)n(C)c(=O)n3C)cc1 | 5.32%
Cc1ccc(NC(=S)NC(=O)CC2CC(C)(C)OC2=O)cc1 (stereo not drawn) | 8.78%
O=[N+]([O-])c1cc(C(F)(F)F)cc([N+](=O)[O-])c1NN=C1CCCCC1 | 9.66%
CCCCN(C(=O)/C=C/c1ccco1)c1c(N)n(Cc2ccccc2)c(=O)[nH]c1=O | 7.19%
COc1cc2c(cc1OC)/C(=C/C#N)NC(C)(C)C2 | 7.09%
CSc1nc(-c2ccco2)cc(C(F)(F)F)c1C#N | 12%
CCOC(=O)C1(CC2CC2)CCN(Cc2cnc(-c3ccc(OC)cc3)nc2)CC1 | 11.7%
COc1ccccc1C(=O)Nc1ccnn1C1CCN(Cc2ccccc2OCCO)CC1 | -79.5%
O=C(/C=C/c1cccc(Br)c1)NC1CCN(Cc2ccccc2)CC1 | -27.7%
COCC(C)n1c(C)cc(C(=O)CSc2nnnn2C2CCCC2)c1C (stereo not drawn) | 5.12%
Cn1cc(CN2CCC(n3nccc3NC(=O)c3ccccc3Cl)CC2)c2ccccc21 | -47.6%
COc1cccc(CN2CCCC(C(=O)c3ccc4c(c3)OCO4)C2)c1OC (stereo not drawn) | -25.3%
Cc1cc(CN(C)C(=O)c2ccc(OC3CCN(Cc4ccccn4)CC3)cc2)on1 | -2.96%
Cc1ccc(S(=O)(=O)N(CC(O)CN2CCOCC2)c2cc(Cl)ccc2Cl)cc1.Cl (stereo not drawn) | -2.22%
Clc1cccc(OCc2nnc(-c3ccccc3Br)o2)c1 | 9.74%
Cc1ccc(S(=O)(=O)CC(=O)c2ccc(C(C)(C)C)cc2)cc1 | 2.43%
CSc1nn(-c2ccc(C(=O)OC(C(=O)NC(N)=O)C(C)C)cc2)c(=S)s1 (stereo not drawn) | 9.82%
CC(CCN1C(Nc2ccccc2)=NC[C@@H]1Cc1ccccc1)c1ccccc1 (stereo partly drawn) | -52.7%
Cc1n(C)c2cc(Cl)ccc2[n+]1Cc1ccccc1.[I-] | 4.11%

Structure (SMILES) | hERG current change (%, negative = inhibition) at 1uM
S=C(Nc1ccccc1Cl)N1CCC(c2ccccc2)C1 (stereo not drawn) | -6.92%
CCN1CCN(c2oc(COc3ccc(-c4ccccc4)cc3)nc2C#N)CC1 | 10.1%
O=C(Nc1ccc(F)cc1)N1CCN(CCc2ccccc2)CC1 | -9.52%
COc1cc2c(cc1OC)CN(c1nc(CN3CCCCC3)nc3sc4c(c13)CCCC4)CC2 | -57.3%
CCC(C)N(CCNC(=O)CC1Oc2ccc(C)cc2NC1=O)C1CCCCC1 (stereo not drawn) | -58.1%
O=[N+]([O-])c1ccc(N(CC(O)CN2CCCCC2)S(=O)(=O)c2ccccc2)cc1 (stereo not drawn) | -79.5%
Clc1ccccc1OCCN1CCC(Cc2ccccc2)CC1.O=C(O)C(=O)O | 10.6%
COc1ccc(-c2[nH]ncc2CN2CCC(N3CCSCC3)CC2)cc1F | 3.77%
CCN1/C(=C/C(C)=C/c2sc3ccccc3[n+]2CC)Sc2ccccc21.[I-] | 10.6%
CCCC(=O)Nc1ccc2c(c1)nc(CCN1CCN(c3ccccn3)CC1)n2C | 1.68%
CCC(=O)Nc1ccc(NC(=O)c2cc3ccccc3o2)cc1 | -5.21%
O=C(Nc1ccccc1N1CCCC1)c1cc(S(=O)(=O)N2CCOCC2)ccc1Cl | -9.58%
O=C(c1ccc(=O)[nH]c1)N1CCN(S(=O)(=O)c2ccc3ccccc3c2)CC1 | 6.52%
CNC(=O)Cn1ncc2c3ccccc3n(C)c2c1=O | 13.1%
COc1cccc(NC(=O)Nc2cccc(C(=O)O)c2)c1 | 16.4%
CSc1ccc(-c2nc3cnccn3c2Nc2ccc3c(c2)OCO3)cc1 | 9.9%
O=C(NCCN1CCCCCC1)c1ccc(CS(=O)(=O)c2ccc(Br)cc2)o1 | -37.9%
CCN(CC1CCCN(CCc2cccc(F)c2)C1)C(=O)c1ccc(CSC)o1 (stereo not drawn) | -52%
Nc1nc(NCc2ccco2)nc(Nc2cccc(F)c2)c1[N+](=O)[O-] | 18.1%
COc1cc(/C=N/Nc2nn3cnnc3c3ccccc23)ccc1O | 20.3%
CCOC(=O)C1(CCOc2ccccc2)CCN(Cc2ccc(O)c(OC)c2)CC1 | -69.9%

— article PMC4336329 (PLoS ONE, 2015)
